Only some compounds are listed: those with a hit (about 1.2% of all), similar ones and a draw of the others.
Y pestis TopoI: Yersinia pestis topoisomerase I inhibitors, primary screen, biochemical, cleavage product accumulation, plate reader, single point; DNA topoisomerase I (Yersinia pestis CO92); activity, % at 10 µM; actives 0.064% (n = 360,000); Y. pestis Topo-I cleavage product accumulation; in the data active = activity above about 50%, passing the limit was not always enough; inconclusive = no clear call, values can overlap the other calls
PfHsp40 yeast: rescue of yeast from PfHsp40 toxicity, primary screen, S. cerevisiae, ATP luminescence | growth rescue, % at 12.5 µM | AID 504582, 2011 | S. cerevisiae expressing PfHsp40, growth rescue | actives 0.68% (n = 340,000); in the data active = growth rescue above about 28%, passing the limit was not always enough; inconclusive = no clear call, values can overlap the other calls;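 note: yeast W303a lacking pdr1 and pdr3 grown in galactose medium; growth measured after three days at 30 °C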
BioA inh-1: M. tuberculosis BioA enzyme inhibitors, primary screen, biochemical, plate reader, single point, HTS | inhibition, % at 9.99 µM | 7,8-diaminopelargonic acid synthase BioA (Mycobacterium tuberculosis) | actives 0.096% (n = 360,000) | purified M. tuberculosis BioA enzyme; in the data active = inhibition above about 40%; inconclusive = no clear call, values can overlap the other calls
TcdB GH inh: TcdB glycohydrolase inhibitors, primary screen, biochemical, single point, plate reader | Toxin B (Clostridioides difficile), P18177 | TcdB glycohydrolase enzymatic assay | inhibition, % at 9.99 µM | actives 0.24% (n = 350,000); in the data active = inhibition above about 10%
FadD28 FP inh: inhibitors of FadD28 bisubstrate probe binding, primary screen, biochemical, fluorescence polarization, single point. Mycobacterium tuberculosis FadD28 fatty-acid-AMP ligase. inhibition, % at 12.5 µM. actives 0.22% (n = 360,000). AID 588549, 2011; in the data active = inhibition above about 8.5%, passing the limit was not always enough; inconclusive = no clear call, values can overlap the other calls
PrP 5UTR inh: inhibition of PrP 5' UTR reporter expression; actives 0.35% (n = 340,000); AID 488862, 2010; inhibition, % (test concentration not listed); cell-based PrP 5' UTR mRNA reporter, plate reader; in the data active = inhibition above about 52%
BioA inh-2: Mtb BioA enzyme inhibitors, dose response, biochemical, plate reader, cherry-pick samples, set 03; shares compounds with BioA inh-1; AID 651679, 2012; max activity, %; purified BioA enzyme; 310 tested, under 10 active;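 note: top concentration of the dilution series was 10 µM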
Target sequence (P9WQ81 whole entry, looked up): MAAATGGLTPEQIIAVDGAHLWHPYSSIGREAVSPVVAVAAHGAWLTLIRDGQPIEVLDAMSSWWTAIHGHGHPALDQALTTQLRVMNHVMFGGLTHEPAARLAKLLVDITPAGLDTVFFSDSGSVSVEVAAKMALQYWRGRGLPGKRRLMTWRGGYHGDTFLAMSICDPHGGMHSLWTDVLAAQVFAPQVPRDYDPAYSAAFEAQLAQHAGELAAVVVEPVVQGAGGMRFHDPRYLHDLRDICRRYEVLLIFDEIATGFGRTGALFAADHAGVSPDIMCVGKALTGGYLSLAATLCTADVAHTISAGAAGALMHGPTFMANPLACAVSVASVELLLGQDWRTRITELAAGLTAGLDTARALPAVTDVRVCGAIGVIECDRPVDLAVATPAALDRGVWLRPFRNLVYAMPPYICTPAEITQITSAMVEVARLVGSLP
HepG2 cytotox: cytotoxicity in HepG2 cells, dose response, cytotoxicity control, cell-based, plate reader, cherry-pick, two tests. shares compounds with BioA inh-1. max activity, %. 310 tested, under 10 active. AID 651898, 2012
3T3 cytotox 5: cytotoxicity in NIH3T3 fibroblasts, dose response, cytotoxicity control, cell-based, plate reader, cherry-pick, two tests. shares compounds with BioA inh-1. activity change, negative = cytotoxicity, % at 26 µM. 310 tested, under 10 active. AID 651900, 2012
A number is an active result; . = inactive; ? = inconclusive; / = no result given. Unless noted, the rule behind the calls is not given here.

SMILES	Y pestis TopoI	PfHsp40 yeast	BioA inh-1	TcdB GH inh	FadD28 FP inh	PrP 5UTR inh	BioA inh-2	HepG2 cytotox	3T3 cytotox 5
COc1cc(SC)ccc1C(=O)Nc1ccccn1	.	.	.	.	.	.	/	/	/
Nn1c(SC/C=C/c2ccccc2)nnc1-c1cccnc1	.	.	109	/	.	.	.	.	.
O=C(Nc1cccnc1)c1cc2nc(C3CC3)cc(C(F)(F)F)n2n1	.	.	90	/	.	.	.	.	.
O=C(OC[C@@H]1[C@H]2c3ccccc3OC1(CO)N=C1SCCCN12)c1ccccc1	/	/	.	.	/	/	/	/	/
CC(C)(C)C(=O)Nc1ccc(C(=O)Nc2cccc(Oc3ccc(C(=O)O)c(C(=O)O)c3)c2)cc1	.	.	.	.	.	.	/	/	/
COc1ccc(NC2c3ccccc3C(=O)N2c2cccnc2)cc1Cl (stereo not given)	.	.	51	.	.	.	.	.	.
COC(=O)C1CCN(C(c2ccc(OC)c(OC)c2)c2sc3nc(C)nn3c2O)CC1 (stereo not given)	.	.	45	.	.	.	.	.	.
COc1ccc(-c2nc3ccc(Cl)cn3c2Cc2ccccc2)cc1OC	/	/	70	.	.	/	.	.	.
CC(=O)c1ccc(NC(=O)COC(=O)Cc2ccsc2)cc1	.	.	47	.	.	.	.	.	.
CN(C(=O)CSc1nc2ccccc2c(=O)n1-c1ccccc1Cl)C1CCS(=O)(=O)C1 (stereo not given)	.	.	50	.	.	.	.	.	.
COc1ccc(C(C)NC(=O)Nc2ccc(C(C)=O)cc2)cc1OC (stereo not given)	.	.	43	.	.	.	.	.	.
CCC(=O)Nc1ccc2c(c1)OC[C@@H](C)N(C(=O)c1ccc(F)cc1)C[C@H](C)[C@H](OC)CN(C)C2=O	/	/	.	.	/	/	/	/	/
Cc1nn(CCC(=O)O)c2nc(-c3cccnc3)cc(C(F)(F)F)c12	.	.	48	/	.	.	.	.	.
C/C=C(/C)C(=O)OC(C)(C)[C@@H]1Cc2c(ccc3ccc(=O)oc23)O1	.	.	53	.	.	.	.	.	.
CCOc1ccc(CNC(=S)NCc2ccc(OCC)cc2)cc1	.	.	/	.	.	.	/	/	/
O=C(Nc1ncc2c(n1)CC(c1ccco1)CC2=O)c1ccccc1 (stereo not given)	.	.	60	/	.	.	.	.	.
O=C(c1ccncc1)N1CC[C@@H]2[C@H](CO)Nc3ccc(Br)cc3[C@@H]21	/	/	104	/	/	/	.	.	.
c1ccc(-c2nc3ccccc3[nH]2)cc1	.	.	.	.	.	.	/	/	/
CCOC(=O)c1ccc(N2C(=O)c3n[nH]c(C)c3C2c2ccc(OC)c(OC)c2)cc1 (stereo not given)	.	.	101	/	.	.	.	.	.
Nn1c(SCCOc2ccccc2)nnc1-c1cccnc1	.	.	74	.	.	.	.	.	.
O=C(C[n+]1cc(-c2ccc(Cl)cc2)n2c1CCC2)N1c2ccccc2Sc2ccccc21	.	.	61	/	.	.	.	.	.
COc1cc2cnc(-c3cccnc3)cc2cc1OC	.	.	46	.	.	.	.	.	.
O=C(CSc1nncs1)N1c2ccccc2Sc2ccccc21	.	.	44	/	.	.	.	.	.
CCC(=O)N1CC[C@@H]2[C@@H](CO)Nc3ccc(C#Cc4cccnc4)cc3[C@@H]21	/	/	.	.	/	/	/	/	/
CC(=O)c1ccc(N2CCN(C(=O)c3ccc4c(c3)OCO4)CC2)cc1	.	.	91	.	.	.	.	.	.
SMILES	Y pestis TopoI	PfHsp40 yeast	BioA inh-1	TcdB GH inh	FadD28 FP inh	PrP 5UTR inh	BioA inh-2	HepG2 cytotox	3T3 cytotox 5
CN(C)CC(=O)N1CCCCN2[C@@H](CO)[C@H](c3ccc(/C=C/c4ccccc4)cc3)[C@@H]2C1	/	/	.	.	/	/	/	/	/
CCC(=O)Nc1ccc2c(c1)C(=O)N(C)[C@H]1CC[C@H](CC(=O)NCCCN(C)C)O[C@@H]1CO2	/	/	.	.	/	/	/	/	/
O=C(c1ccncc1)N1CC[C@H]2[C@H](CO)Nc3ccc(Br)cc3[C@H]21	/	/	59	/	/	/	.	.	.
Cc1ccc(S(=O)(=O)N[C@H]2CC[C@@H](CCn3cc(C4(O)CCCC4)nn3)O[C@@H]2CO)cc1	/	/	.	.	/	/	/	/	/
C#CCSc1nnc(-c2sc(-c3ccccc3)nc2C)n1C	.	.	60	/	.	.	.	.	.
COc1ccccc1CNC(=O)C[C@H]1C[C@H]2c3cc(NS(C)(=O)=O)ccc3O[C@H]2[C@H](CO)O1	/	/	.	.	/	/	/	/	/
Nn1c(SCc2nc3ccccc3[nH]2)nnc1-c1cccnc1	.	.	59	/	.	.	.	.	.
C=CCc1cc(/C=N/n2cnnc2)cc(OCC)c1O	.	.	.	/	.	.	/	/	/
CCN(CC)c1ccc2cc(C(=O)c3cccs3)c(=O)oc2c1	/	/	91	.	.	/	.	.	.
N/C(=N\OC(=O)c1ccc(Cl)cc1)c1ccc(Cl)cc1	.	.	.	/	.	.	/	/	/
COc1ccccc1C(NC(C)=O)c1cc(Cl)c2cccnc2c1O (stereo not given)	.	.	.	.	.	/	/	/	/
O=C(Nc1ccc(Cl)c(Cl)c1)N[C@@H]1CC[C@H](CCn2cc(C3CCCC3)nn2)O[C@@H]1CO	/	/	/	.	/	/	/	/	/
O=C(CN1C(=O)/C(=C/c2cccc(Br)c2)SC1=S)Nc1cccnc1	.	.	88	.	.	.	.	.	.
C[C@@H]1CN([C@H](C)CO)C(=O)c2cc(NC(=O)C3CCCCC3)ccc2O[C@@H](C)CCCCO[C@H]1CN(C)Cc1ccc2c(c1)OCO2	/	/	.	.	/	/	/	/	/
CN1C(=O)c2cc(NS(=O)(=O)c3ccccc3F)ccc2OC[C@@H]2O[C@H](CC(=O)NC3Cc4ccccc4C3)CC[C@H]21	/	/	.	.	/	/	/	/	/
O=C(N/N=C/c1ccc(O)cc1)c1cccc(N/N=C/c2ccc(O)cc2)c1	.	.	.	.	.	.	/	/	/
CCOC(=O)N/N=C/c1ccc(N(CC)CC)cc1O	.	.	/	/	.	.	/	/	/
C[C@H](CO)N1C[C@H](C)[C@H](CN(C)C(=O)Cc2ccccc2)Oc2ncc(-c3cncnc3)cc2C1=O	/	/	.	.	/	/	/	/	/
O=C1CCCc2c1cc(C(=O)NCCCN1CCOCC1)c(=O)n2-c1ccc(Cl)cc1	.	.	45	.	.	.	.	.	.
Cc1ccccc1-n1c(SCC(=O)N(C)C2CCS(=O)(=O)C2)nc2ccccc2c1=O (stereo not given)	.	.	60	.	.	.	.	.	.

Source: PubChem BioAssay (Broad Institute)
